Assay outcomes from PubChem BioAssay.
In the library only some 8.7% were active in any assay of this set; here they are far more common.
Pf growth 96h – Primary qHTS for delayed death inhibitors of the malarial parasite plastid, 96 hour incubation; P. falciparum luciferase reporter growth, 96 h; Potency, µM (titrated, usually from 28.7 µM), inactives show at the top dose activity change, negative = inhibition, most hits filed as inhibitors; 6.9% of 320,000 active
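Two parasite generations (96 h, 37 C, 5% CO2) of compound exposure in infected erythrocytes (0.05% parasitemia, 2% hematocrit). Luciferase-reporter P. falciparum; decreased luminescence indicates inhibited growth, aimed at apicoplast-acting delayed death.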
VACV mCherry inh – qHTS for Stage-Specific Inhibitors of Vaccinia Orthopoxvirus: mCherry Reporter Primary qHTS. Potency, µM (titrated, usually from 36.5 µM), for the others: top-dose activity change, negative = inhibition, hits mostly inhibitors. Vaccinia virus mCherry reporter infection, fluorescence. 0.63% of 310,000 active; calls by dose curve; tested in A549 cells; further: nearly all actives have a fitted effect of over 35% in size
AMA1-RON2 inh – qHTS for Inhibitors of AMA1-RON; Towards Development of Antimalarial Drug Lead: Primary Screen; Plasmodium falciparum AMA1 (3D7) - RON2 peptide interaction; AlphaScreen AMA1-biotinylated RON2 peptide binding; Potency, µM (doses to about 58.2 µM), inactives show at the highest dose activity change, negative = inhibition, hits mostly inhibitors; 0.2% of 360,000 active;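 further: 0% = vehicle wells and -100% = peptide control; nearly all actives have a fitted effect of over 45% in size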
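AMA1 (3D7) with his tag at 25 nM final met compounds first, then biotinylated RON2 peptide at 25 nM; detection used donor plus acceptor beads, 10 µg/mL apiece, read by AlphaScreen after 30 min at room temperature.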
Vaccinia Venus – qHTS for Stage-Specific Inhibitors of Vaccinia Orthopoxvirus: Venus Reporter Primary qHTS; Potency, µM (doses to about 36.5 µM), for inactives: top-dose activity change, negative = inhibition, usual class: inhibitors; 0.46% of 330,000 active; Vaccinia virus Venus reporter expression, fluorescence; calls by dose curve; tested in A549 cells; further: nearly all actives have a fitted effect of over 30% in size
Pf growth 48h – Primary qHTS for delayed death inhibitors of the malarial parasite plastid, 48 hour incubation; P. falciparum luciferase growth in erythrocytes, 48 h; Potency, µM (doses to about 28.7 µM), inactives show at the highest dose activity change, negative = inhibition, actives largely listed as inhibitors; 5.9% of 310,000 active; AID 504832, 2011
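Cell-based growth assay: transgenic P. falciparum expressing firefly luciferase, cultured in red cells within RPMI 1640 containing 0.5% w/v Albumax, 24 mM bicarbonate and gentamycin. A drop in luciferase activity indicates inhibition.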
The depositor's hits bear a star; i = inactive; u = inconclusive; x = no result given; [ ] = dose if it differs, or a comment. Unless noted, the call rests on the fitted dose curve; in most records, active means well fitted curve in the direction sought with a large enough effect; inconclusive means small, poorly fitted or top-dose-only effect, or another doubt; inactive means no such curve, though single readings can be large; an effect the other way counts as inactive or inconclusive. Unless noted, on the % scale 0 is the no-effect control and ±100 the full control effect; potency means the concentration at half of the fitted maximal effect.

SMILES	Pf growth 96h	VACV mCherry inh	AMA1-RON2 inh	Vaccinia Venus	Pf growth 48h
O=C(Cn1cnc2nc3c(cc2c1=O)CCCC3)Nc1ccc(F)cc1Cl	x	-9%	x	-12%	x
COc1ccccc1N1CCN(C(=O)C2CCN(S(=O)(=O)c3ccc4c(c3)CC(C)N4C(C)=O)CC2)CC1 (stereo not drawn)	17%	x	18%	x	12µM*
CCN(C(=O)CSc1nc2ccccc2nc1Cc1cccc(OC)c1)c1cccc(C)c1	x	-7%	x	-13%	x
Cc1ccc(-c2nc3sc(CCNC(=O)c4ccc(C)c(C)c4)c(C)n3n2)cc1	x	-11%	x	-7%	x
O=[N+]([O-])c1cc(-c2nc(-c3ccncc3)no2)ccc1NCc1ccccc1	x	-19%	x	-10%	x
CCOc1ccc(C(=O)NCC(=O)NCC(c2ccccc2OC)N2CCCC2)cc1 (stereo not drawn)	-3%	-18%	0%	-13%	u
CCOC(=O)c1nn(-c2ccc(C)c(C)c2)c(=O)c2c(N)scc12	13µM*	x	-15%	x	8%
Cc1ccc(OCCN2CCN(CC(O)Cn3c4ccccc4c4ccccc43)CC2)cc1 (stereo not drawn)	19%	x	x	x	2.6µM*
COc1ccc(Cl)cc1NC(=O)CN1CCN(S(=O)(=O)c2ccc(F)cc2)CC1	-9%	i	-17%	-14%	3.7µM*
Cn1c(=S)[nH]c2c(c1=O)C(C)(C)Cc1ccccc1-2	3.3µM*	-12%	80%	-13%	48%
N#Cc1ccc(Nc2nc(-c3ccc(O)cc3O)cs2)cc1C(F)(F)F	u	u	-3%	11µM*	u
COc1ccc2c(c1)CCc1cnc(-n3ncc(C(=O)NC4CCOC4)c3C3CC3)nc1-2 (stereo not drawn)	x	-19%	x	-17%	x
CC(=O)c1cccc(Nc2nc(-c3sc(N)nc3C)cs2)c1	17µM*	-11%	61%	-10%	u
Cc1ccc(NC(=O)CCC(=O)N2Cc3ccccc3Oc3ncccc32)c(C)c1	x	-9%	x	-5%	x
COc1ccc(N(C(=O)CNC(=O)c2ccco2)C(C(=O)NCC2CCCO2)c2ccc(OC)c(OC)c2)cc1 (stereo not drawn)	-10%	-3%	-2%	-10%	-30%
O=C1CN(/N=C/c2ccc(-c3ccc([N+](=O)[O-])cc3)o2)C(=O)N1	u	i	x	-9%[60.7 µM]	u
CS(=O)(=O)c1ccc(-c2nnn(CC(=O)N3CCCCC3)n2)cc1	12µM*	-17%	8%	-2%	2%
COc1ccc(C(=O)OCc2cc(C)ccc2C)cc1S(=O)(=O)N1CCCC1	10µM*	-5%	-7%[11.6 µM]	-17%	7.4µM*
COc1ccccc1CNC(=O)COc1ccc(S(=O)(=O)N2CCOCC2)cc1	u	-1%	1%	-9%	u
Nc1cc([N+](=O)[O-])cc(N)c1N	x	-25%	x	-13%	x
Cc1ccc(Cl)cc1Nc1nc2ccccc2n2c(C)nnc12	x	-17%	x	-14%	x
COc1ccc(-c2nnc3ccc(SCC(=O)Nc4nccs4)nn23)cc1OC	-12%	-10%	6%[11.6 µM]	-19%	-18%
CCOC(=O)c1ccc(NC(=O)c2noc3c2CCCC3)cc1	x	i	x	-10%	x
COc1ccc(Cl)cc1NC(=O)CSc1nc2c([nH]c3ccccc32)c(=O)n1-c1ccccc1	x	-24%	x	-26%	x
COc1ccc(N2CCN(C(=O)c3ccc(C(C)(C)C)cc3)CC2)cc1	8%	x	u	-26%	x
SMILES	Pf growth 96h	VACV mCherry inh	AMA1-RON2 inh	Vaccinia Venus	Pf growth 48h
Cc1cccc(CNC(=O)c2cnn(-c3nccc(-c4cc5ccccc5o4)n3)c2C2CC2)n1	x	-21%	x	-11%	x
O=C(NCCCn1ccnc1)Nc1ccc(Cl)c(Cl)c1	2.1µM*	x	u	x	12µM*
CC(C)(C)OC(=O)N1CCC(c2c(C(=O)NCc3ccco3)cnn2-c2ccccc2Cl)CC1	x	-9%	x	-14%	x
CCC(=O)N1N=C(c2c(-c3ccccc3)c3cc(Cl)ccc3[nH]c2=O)CC1c1ccco1 (stereo not drawn)	u	i	0%	u	10µM*
CN1CCN(P(=O)(c2ccccc2)c2nc3ccccc3s2)CC1 (stereo not drawn)	13µM*	u	3%	-14%	1%
O=C(Nc1ccc(C(O)(C(F)(F)F)C(F)(F)F)cc1)c1ccc(Cl)c([N+](=O)[O-])c1	10µM*	u	12%[11.6 µM]	u	12µM*
Cc1nc2c(c(C)c1CCC(=O)NCc1ccccc1)c(=O)n(C)c(=O)n2C	x	7%	x	8%	x
O=C(CCc1nc(-c2ccc(Cl)cc2)no1)NC1CCCCC1	0%	-10%	17%	-6%	26%
COc1ccc2nc(SCC(=O)Nc3ccc(S(=O)(=O)N4CCCC4)cc3)c(C#N)cc2c1	u	i	23%	-11%	3.3µM*
CCOP(=O)(c1ccccc1)c1nc(-c2ccccc2C)oc1N1CCCCC1 (stereo not drawn)	-30%	x	-6%	u	13µM*
C#CCOCCOCCOCCNc1nc(N2CCN(C(=O)CCCCCCCCCCNC(=O)[C@H](CCCCN)n3cc(C)nn3)CC2)nc(N2CCN(C(=O)CCCCCCCCCCNC(=O)[C@@H]([C@H](C)O)n3cc(C)nn3)CC2)n1	1.2µM*	u	-18%	11µM*	2.1µM*
CCN(C(=O)c1cc2cccc(OC)c2oc1=O)C1CCCCC1	1.5µM*	x	2%	5%	u
O=C(Nc1ccc(Cl)cc1F)c1cc(S(=O)(=O)NC2CCCCCC2)ccc1F	x	-16%	x	-5%	x
COc1ccc(CC(=O)NCC(c2cccs2)S(=O)(=O)c2ccc(C)cc2)cc1 (stereo not drawn)	x	-19%	x	-10%	x
CCn1cc(C(=O)NN)c(=O)c2cc(F)c(N3CCOCC3)cc21	12µM*	-12%	0%	-13%	u
CN(CCN(C)c1nc(-c2cccs2)nc2ccccc12)C(=O)OC(C)(C)C	x	-20%	x	-9%	x
CSc1scc2c1-c1nc(SCC(=O)C(C)(C)C)ncc1CC2	9.3µM*	x	17%	x	9.3µM*
CCC1(c2ccccc2)NC(=O)N(CC(=O)Nc2cc(C(F)(F)F)ccc2N2CCCC2)C1=O (stereo not drawn)	u	-17%	-12%	-9%	u
O=C(N/N=C/c1ccco1)C1CC1c1ccccc1 (stereo not drawn)	16%	-6%	-15%	-4%	-13%
C(=C\c1ccnc2ccccc12)/c1ccc(N2CCN(c3ccc(/C=C/c4ccnc5ccccc45)cc3)CC2)cc1	x	i	x	-10%	x
COCCCn1c(=N)c(S(=O)(=O)c2ccccc2)cc2c(=O)n3cccc(C)c3nc21	x	-8%	x	-3%	x
COc1cccc(-c2nc(C(=O)NCCCN3CCOCC3)cc3c2[nH]c2ccccc23)c1	8.3µM*	u	-20%	-28%	13µM*
COCCn1c(=NC(=O)CCS(=O)(=O)c2ccccc2)sc2cc(C)ccc21	u	-11%	-5%	-6%	93%
CCc1ccccc1NC(=O)c1ccc2c(O)c(S(=O)(=O)c3ccccc3)c(=O)[nH]c2c1	x	-3%	x	-10%	x
O=S(=O)(c1ccccc1)N1CCN(Cc2c(O)ccc3ccccc23)CC1	x	x	-2%	x	x
CCOc1cccc2cc(C(=O)N3CC(C)OC(C)C3)c(=O)oc12 (stereo not drawn)	6.6µM*	x	3%	x	5%
Cc1sc(NC(=O)/C=C/C(=O)O)c(C(N)=O)c1-c1ccc(C(C)(C)C)cc1	167%	u	-14%	u	8.3µM*
